Over roughly 33,000 sequences, “E-score (-0.5 to 0.5)” has its median near -0.01; the highest 2% begin near 0.26. This is one part of a sample in which the highest values are shown more often than they occur.
target: Ste12 (UniProt P13574); assay: PBM E-score (8-mer binding enrichment) (E-score (-0.5 to 0.5)); higher = stronger / more preferred TF binding; settings: protein concentration: 200 nM; construct: GST-DNA-binding domain
Experimental: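 Universal 'all 10-mer' protein binding microarrays (Agilent AMADID 015681) probed with GST-tagged S. cerevisiae TFs (full-length or DBD) made by in vitro transcription/translation (PURExpress), about 100-200 nM. Bound TF was detected with fluorescent anti-GST. Each ungapped 8-mer (which stands for itself and its reverse complement) is scored by the PBM enrichment score (E-score), a modified Wilcoxon-Mann-Whitney statistic from -0.5 to +0.5, computed with the Universal PBM Analysis Suite. Scale: above 0.35 generally sequence-specific binding.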

Sequence of UniProt P13574 (P13574 whole entry, the tested form may be a part): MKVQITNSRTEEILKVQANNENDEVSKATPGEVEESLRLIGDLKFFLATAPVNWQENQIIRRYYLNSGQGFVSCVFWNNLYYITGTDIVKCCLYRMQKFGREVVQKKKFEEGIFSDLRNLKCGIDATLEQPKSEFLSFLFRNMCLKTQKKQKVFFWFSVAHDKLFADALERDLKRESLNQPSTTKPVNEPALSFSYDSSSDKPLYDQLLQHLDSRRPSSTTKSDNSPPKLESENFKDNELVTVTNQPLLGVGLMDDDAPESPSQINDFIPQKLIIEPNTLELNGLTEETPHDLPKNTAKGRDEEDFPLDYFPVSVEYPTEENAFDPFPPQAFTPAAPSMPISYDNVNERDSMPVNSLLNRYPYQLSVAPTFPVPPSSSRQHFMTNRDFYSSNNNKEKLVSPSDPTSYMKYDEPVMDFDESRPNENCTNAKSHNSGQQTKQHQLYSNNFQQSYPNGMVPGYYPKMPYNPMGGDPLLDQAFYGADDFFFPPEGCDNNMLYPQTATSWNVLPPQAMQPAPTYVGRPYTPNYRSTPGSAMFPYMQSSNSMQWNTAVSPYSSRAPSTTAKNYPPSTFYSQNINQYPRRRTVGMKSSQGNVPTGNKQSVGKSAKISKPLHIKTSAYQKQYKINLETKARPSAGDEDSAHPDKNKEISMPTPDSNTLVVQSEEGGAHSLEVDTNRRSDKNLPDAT

Sequence | PBM E-score
AAACTTTG | 0.217
GGAATGGA | 0.0113
ATTCTGAC | 0.0839
CATTTTAA | 0.27
TAATGATA | 0.272
CCAGATCC | -0.149
ACACCATG | -0.108
ATTCCTAG | 0.0776
CCCCTCCC | 0.365
ACATGAAC | 0.0476
CTGATACA | 0.28
ATACACAC | -0.0713
GCCACCCC | -0.0121
GAGTTTGC | 0.0562
ACCTTTGA | 0.0506
GATAAACA | 0.096
CATTTATC | 0.0356
CTATTTAA | 0.194
CACTTAAA | 0.287
TCCATAAA | 0.11
GCTCGCCA | -0.0532
CGTTTCTA | 0.166
CGTTACAG | 0.146
ATCCTACG | -0.141
ACCCGCCG | 0.137

Sequence | PBM E-score
CGGATAAA | 0.149
AGCAGTTG | -0.126
GCCAAAGA | -0.0779
CCTCTACG | -0.283
AGGGCGGG | 0.296
AATGAAGA | 0.304
ATAAAGTC | 0.167
AGAAATAA | 0.207
TAAGGCAA | 0.0326
GTATGAAA | 0.338
TCAGACGA | -0.0271
AAGCCTTG | -0.00117
GCGTGACA | 0.126
CGTATAAA | 0.263
AAGAAACG | 0.148
GTCGCTGA | 0.0069
CCCCCGCC | -0.0801
GTGCAAGA | -0.145
GCTTATTA | 0.0471
ATTTGTAA | 0.288
AGTTTCAT | 0.428
CAATATAG | 0.117
TCTGAACA | 0.0453
AAATTTGA | 0.123
AAACCCCG | 0.28

Sequence | PBM E-score
GACTGTAA | -0.0138
AACCCGCC | 0.0991
AGCTAGTC | -0.133
TCATGAAA | 0.27
GTGTTTAA | 0.155
GCGGAAAA | 0.253
GTGTAAAA | 0.15
CCATGCCC | -0.0778
AGGGGCGC | 0.0204
ATAAACCC | 0.211
GAACCCGA | -0.0553
ACCCATCC | 0.00204
ATTAAAAC | 0.313
AGCGAGAT | 0.119
GTAAAAAC | 0.206
CCGCACCC | 0.222
ATAACTCA | 0.044
ATGTAATA | 0.217
ATTTTTAA | 0.28
CCGGTCGC | -0.0319
AAATTGTC | 0.268
ACATTTAG | -0.0629
ATCTTCAC | 0.145
TCCCCACA | -0.0875
AAAACAAT | 0.225

Sequence | PBM E-score
AAGAGCTC | -0.0902
AGCACAAT | -0.16
CACCCTCC | 0.213
GAAATACA | -0.00127
CCGTTTCC | 0.139
CAAAAAGA | 0.178
ACAAACAA | 0.0589
GGATTGCA | 0.117
TCCCTCCA | -0.191
ATTTTAAA | 0.348
ACGTGAAC | -0.226
ATACATAC | 0.134
CAAACACG | 0.17
CAATATAC | 0.116
AAAAATAC | 0.25
CAATACAG | -0.115
AAAAAAAG | 0.294
CGTAAAAA | 0.126
ACTGTGAA | 0.27
TTACCGAA | 0.276
ATCGTTTC | 0.35
AGCGCAAG | -0.0674
GAGCTTTA | -0.0834
CTGACCGC | 0.123
AGTATGGG | -0.0937

Sequence | PBM E-score
AAGCTGGA | -0.0676
ATCAAAAA | 0.316
CAATCCCG | 0.321
GATTTCAC | 0.111
GGAATGAA | 0.281
TCACAAAA | 0.271
CATGTTTC | 0.4
TAGTGATA | -0.126
AATTAGGA | 0.145
CAATCCCA | -0.0795
GGGTGAAA | 0.315
GTGCGCAA | -0.0274
AGATTTAA | 0.0444
GTTATGAA | 0.221
AACATTAT | 0.125
ACAAACAG | 0.125
CGCCCCAA | 0.296
AGGCGGGC | 0.0738
AAAACGCC | 0.099
TCCTCCCA | -0.0691
GGTTGTAA | 0.0372
ATATTAAA | 0.29
CCTCTAGA | -0.134
AGATTAAT | 0.0881
CGGCTAAG | 0.0459

Sequence | PBM E-score
CATTTCAA | 0.214
AGTAGAAC | -0.0785
AATAAAAC | 0.245
ATGAAACC | 0.457
ATAATTAC | 0.131
CTATGAAG | 0.0327
CAATGGGA | -0.134
AACTGTAT | 0.134
CATTTAAG | -0.0794
GCCTGCGC | -0.119
CAGTTAAA | -0.00288
ATTCGACG | 0.087
ATAGTCAT | -0.141
GGTGGGGA | 0.318
GTAAAATA | 0.131
ATGAGAAC | 0.118
ATGTTTAG | 0.214
CGGTGGGA | 0.033
CTTTCATA | 0.205
GGCTGCTA | -0.037
TGAAACAA | 0.493
GTTTTAAA | 0.378
ATTTACAC | 0.18
TGATTTAA | 0.266
ACTAGAAA | 0.244

Sequence | PBM E-score
CAAAAAAG | 0.159
AACTGAAA | 0.422
CAAAATAG | -0.0251
AACTTTGC | -0.0155
CGGTAGAA | -0.142
ATAACCAG | -0.0264
AAAGTCGC | 0.282
CGATAGTC | -0.186
CGAAGAAA | 0.195
AAGTGAAA | 0.291
TGAAAGAA | 0.131
CAACATAA | 0.189
ATTCGAAA | 0.286
CACTTCAG | -0.198
CCTTTCAG | -0.115
CCGTTTTC | 0.133
GAGTTTCC | -0.00944
CCGCAGGA | -0.0635
CGCCCCAG | 0.0509
CACTCGCC | -0.0182
CCCGTTTA | 0.0626
CATGGCGG | -0.0453
GCGTAGCA | 0.0572
ACAGCCGT | -0.0628
ATAAAAGG | 0.0863

Sequence | PBM E-score
AGCCCCCA | -0.118
GAATATAA | 0.161
AATATAAT | 0.138
GAAATATC | 0.0344
ATGATAAT | 0.13
AAACTGTT | 0.162
CCGTTTCA | 0.46
AATGGGGG | -0.187
ATAAAAAC | 0.134
CGCTAACC | -0.0284
TAAAAAAA | 0.313
CGGACCAA | -0.096
GCTTTTTA | 0.271
ACCTTGGA | -0.197
CGAAACAG | 0.244
CGAGCGCA | 0.0982
TAAAAATA | 0.318
AACATAAG | 0.289
ATGTATCG | 0.0479
ACTAAACC | 0.0959
CTAACAGA | 0.153
AATATATA | 0.22
GTCGAAAC | 0.128
TAACCCAA | 0.182
CCGTTTTA | 0.304

Sequence | PBM E-score
ACAATTAT | 0.212
GCGCCCCA | 0.056
CAAACGCA | -0.133
GAGCTGGC | -0.0837
GTGTGTCA | 0.321
AAGTTTCG | 0.175
TAAACTAA | 0.148
ATGTTTCC | 0.178
ACATCTAA | 0.114
AATCGAGG | 0.108
CAAACGTA | -0.052
AGGTTGGA | 0.114
AGCCTCGC | -0.155
AACGTTTC | 0.328
CCAAAATA | 0.21
CAACACGC | -0.247
AAAAAAAT | 0.337
ATCATCTC | 0.0683
AAAAACCG | 0.178

Reference: the supplement of paper PMC3334620
